{
  "source": "PubChem BioAssay (Tox21)",
  "note": "Where “and” joins values, the source holds several entries; their conditions need not be identical. Identical values can stand only once. Results filed as inconclusive are left out. Entries that show only a call come without a potency. A structure can be active in one record and inactive in another. Calls of active or inactive are those of the source. Calls come from the whole dose curve; as a rule, active = well fitted cell-killing curve with a large enough effect in the repeat runs; inconclusive = weak or mixed curves, or effect the other way; inactive = flat fitted curve, though single readings scatter. Potency is the fitted concentration of half-maximal effect.",
  "data": [
    {"assay": "qHTS RealTime-Glo MT Cell Viability Assay in HEK293 cells - 32 hour (AID 1224868); note: nearly all actives have a fitted effect of over 50% in size", "conditions": "RealTime-Glo luminescence; series mostly up to 76.8 µM", "from_the_text": "National Center for Advancing Translational Sciences [NCATS]\nNIH Chemical Genomics Center [NCGC]\nU.S. Environmental Protection Agency [EPA]\nNational Institutes of Environmental Health Sciences [NIEHS]\nNational Toxicology Program [NTP]\nU.S. Food and Drug Administration [FDA]\nMeasure of cell viability is critical in the cell-base assay. Analysis of cell viability is necessary for the characterization of cell responses to cytotoxic drugs and environmental stress. A RealTime-Glo MT Cell Viability Assay to monitor cell viability in real time of continues cell culture during 40 hours of compound treatment was used to screen Tox21 10K library compounds in Hek293 cells. The RealTime-Glo MT Cell Viability Assay is a nonlytic, homogeneous, bioluminescent method to measure cell viability in real time using a simple, plate-based method. The assay involves adding NanoLuc luciferase and a cell-permeant prosubstrate to cells in culture. Viable cells reduce the proprietary prosubstrate to generate a substrate for NanoLuc luciferase. This substrate diffuses from cells into the surrounding culture medium, where it is rapidly used by the NanoLuc Enzyme to produce a luminescent signal. The signal correlates with the number of viable cells, making the assay well suited for cytotoxicity studies.\nTox21 Assay Protocol Summary:\nThe mixture of Hek293 cell suspension and reagents were dispensed at 600cells/6 ul/well in 1536-well tissue culture treated black solid bottom plates using a Multidrop dispenser. After the assay plates were incubated at a 37 C/5% CO2 incubator for 5 hours, 23 nL of compounds dissolved in DMSO, positive and negative controls was transferred to the assay plate by a pintool work station. The plates were incubated at 37 C for 40 hours. The luminescence intensity were measured at 0h, 8h, 16h, 24h, 32h and 40h time points using ViewLux plate reader during compound treatment.", "values": [
      {"smiles": "CCCCOCCOP(=O)(OCCOCCCC)OCCOCCCC", "Potency": "inactive"},
      {"smiles": "c1cc(OCC2CO2)ccc1Cc1ccc(OCC2CO2)cc1", "note": "(stereo not given)", "Potency": "inactive"},
      {"smiles": "C=C(C)[C@H]1Cc2c(ccc3c2O[C@@H]2COc4cc(OC)c(OC)cc4[C@@H]2C3=O)O1", "Potency": "55.7 nM (active) and 11 nM (active) and 47.7 nM (active)"},
      {"smiles": "Oc1c(Cl)c(Cl)c(Cl)c(Cl)c1Cl", "Potency": "inactive"},
      {"smiles": "COP(=O)(OC)OC", "Potency": "inactive"},
      {"smiles": "CCN(N=O)C(N)=O", "Potency": "inactive"},
      {"smiles": "CCCCC(CC)COC(=O)Cl", "note": "(stereo not given)", "Potency": "inactive"},
      {"smiles": "NNC(=S)NN", "Potency": "inactive"},
      {"smiles": "CC(C)(OOC(C)(C)c1ccccc1)c1ccccc1", "Potency": "inactive"},
      {"smiles": "Oc1cc(Cl)c(Cl)cc1Cl", "Potency": "inactive"},
      {"smiles": "CC(C)N(C(=O)SCC(Cl)=C(Cl)Cl)C(C)C", "Potency": "inactive"},
      {"smiles": "c1ccc(-c2cccc(-c3ccccc3)c2)cc1", "Potency": "inactive"},
      {"smiles": "O=[N+]([O-])c1c(Cl)c(Cl)c(Cl)c(Cl)c1Cl", "Potency": "inactive"},
      {"smiles": "C#CCOS(=O)OC1CCCCC1Oc1ccc(C(C)(C)C)cc1", "note": "(stereo not given)", "Potency": "13.8 µM (active) and 19.5 µM (active)"},
      {"smiles": "NNC(N)=S", "Potency": "inactive"},
      {"smiles": "COP(=S)(OC)Oc1ccc([N+](=O)[O-])cc1", "Potency": "inactive"},
      {"smiles": "CC(C)c1ccc(CO)cc1", "Potency": "inactive"},
      {"smiles": "CCOC(=S)S", "Potency": "inactive"},
      {"smiles": "C=CCN(CC=C)C(=O)C(Cl)Cl", "Potency": "inactive"},
      {"smiles": "CN(C)c1ccc(C(=O)c2ccc(N(C)C)cc2)cc1", "Potency": "2.75 µM (active)"},
      {"smiles": "CC1(C)C(C=C(Cl)Cl)C1C(=O)OC(C#N)c1cccc(Oc2ccccc2)c1", "note": "(stereo not given)", "Potency": "inactive"},
      {"smiles": "O=c1oc2ccccc2c(O)c1C(CC(O)c1ccc(-c2ccc(Br)cc2)cc1)c1ccccc1", "note": "(stereo not given)", "Potency": "inactive"},
      {"smiles": "COc1ccc(C=O)cc1", "Potency": "inactive"},
      {"smiles": "Nc1ccc(-c2ccc(N)c(N)c2)cc1N", "Potency": "inactive"},
      {"smiles": "c1ccc(N=Nc2ccccc2)cc1", "Potency": "inactive"},
      {"smiles": "Nc1c(Cl)cc([N+](=O)[O-])cc1Cl", "Potency": "inactive"},
      {"smiles": "O=C(O)CC[N+](=O)[O-]", "Potency": "inactive"},
      {"smiles": "ClC1C(Cl)C(Cl)C(Cl)C(Cl)C1Cl", "note": "(stereo not given)", "Potency": "inactive and 54.9 µM (active)"},
      {"smiles": "CC(C)(c1cc(Cl)c(O)c(Cl)c1)c1cc(Cl)c(O)c(Cl)c1", "Potency": "inactive"},
      {"smiles": "CC(C)Oc1cc(-n2nc(C(C)(C)C)oc2=O)c(Cl)cc1Cl", "Potency": "34.7 µM (active)"},
      {"smiles": "Cc1ccc2c(c1N)C(=O)c1ccccc1C2=O", "Potency": "8.62 µM (active) and 7.76 µM (active)"},
      {"smiles": "CCC(C)c1ccc(O)cc1", "note": "(stereo not given)", "Potency": "inactive"},
      {"smiles": "c1ccc(P(c2ccccc2)c2ccccc2)cc1", "Potency": "inactive"},
      {"smiles": "CCCCCCOC(=O)c1ccccc1C(=O)OCCCCCC", "Potency": "inactive"},
      {"smiles": "N[C@@H](Cc1ccc(N(CCCl)CCCl)cc1)C(=O)O", "Potency": "5.27 µM (active)"},
      {"smiles": "OCC(O)CO", "Potency": "inactive"},
      {"smiles": "N#CCCCl", "Potency": "inactive"},
      {"smiles": "CC(C)(C)c1ccccc1O", "Potency": "inactive"},
      {"smiles": "Cc1cc(Cl)ccc1OCCCC(=O)O", "Potency": "inactive"},
      {"smiles": "O=Cc1ccco1", "Potency": "inactive"}
    ]}
  ]
}
